High-throughput results deposited in PubChem by National Center for Advancing Translational Sciences (NCATS).
Compounds with a hit are over-represented: about 17% of the library has one in this group of screens.
ATXN2 expr inh = ATXN2 expression inhibition; Potency, µM (series often up to 57 µM), for the others: at the highest dose activity change, negative = inhibition, usual class: inhibitors; HEK-293 ATXN2-luciferase reporter, luminescence, 24 h; hit rate 0.72% among 360,000; AID 1745845; further: on the % scale 0 is the no-effect control and ±100 the full control effect; nearly all actives have a fitted effect of over 55% in size
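qHTS (up to 57 uM final) was run with 24 h compound exposure of reporter cells at 37 °C. Each well was multiplexed: SteadyGlo luminescence measured ATXN2-luciferase expression after a fluorogenic Gly-Phe-AFC viability readout (25 uM final).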
S2 tox = reduces viability in counter-screen for ATXN expression inhibitors; hit rate 0.49% among 400,000; S2 cells (HEK-293 line with an ATXN2-luciferase reporter) viability, CellTiter-Fluor protease fluorescence, 24 h; Potency, µM (titrated, usually from 56.7 µM), usual class: cytotoxic; AID 651635; further: nearly all actives have a fitted effect of over 40% in size
TDP1 cell noCPT = qHTS for Inhibitors of human tyrosyl-DNA phosphodiesterase 1 (TDP1): qHTS in cells in absence of CPT. DT40 Tdp1-/- hTDP1 cells, no CPT, ATP luminescence, 48 h. AID 686978, 2013. Potency, µM (series often up to 46.2 µM), without a hit: at the top dose activity change, negative = growth inhibition, hits mostly inhibitors. hit rate 15% among 420,000; further: on the % scale 0 is the no-effect control and ±100 the full control effect; nearly all actives have a fitted effect of over 55% in size
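DT40 Tdp1-/-;hTDP1 cells, no CPT (DMSO vehicle only), 400 cells/well; compounds pin-transferred; ≥48 hr, 37 °C; CellTiter-Glo 30 min RT dark, luminescence read.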
DT40 TDP1 CPT = growth inhibition of DT40 Tdp1-/-;hTDP1 cells with camptothecin (screen for TDP1 inhibitors). chicken DT40 Tdp1-/-;hTDP1 cells + 20 nM CPT, ATP luminescence, 48 h. Potency, µM (top dose mostly 46.2 µM), for inactives: top-dose activity change, negative = growth inhibition, actives largely listed as inhibitors. hit rate 12% among 420,000; further: on the % scale 0 is the no-effect control and ±100 the full control effect; nearly all actives have a fitted effect of over 55% in size
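Chicken DT40 Tdp1-/- cells complemented with human TDP1, 400 cells/well, exposed to compounds plus 20 nM camptothecin for at least 48 h at 37 C; viability read as ATP content by CellTiter-Glo luminescence.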
HepG2 viability = counter-screen for TGF-b inhibitors: cytotoxicity in HepG2 cells; HepG2 CAGA-GFP viability, ATP luminescence, 18 h; Potency, µM (doses to about 46.1 µM), without a hit: at the highest dose activity change, negative = cytotoxicity, usual class: cytotoxic; hit rate 0.76% among 410,000; AID 588856
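HepG2 CAGA-GFP cells (1000/well, DMEM with 1% FBS) received compound, then TGF-beta at 500 pg/mL final, and were incubated 18 hours at 37 degrees C. Viability was read by CellTiter-Glo luminescence. Media-only wells were set as complete cell-killing and DMSO as no toxicity.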
TGFb SMAD3 inh = inhibitors of TGF-b signaling; HepG2 CAGA-GFP TGF-b/SMAD3 reporter, GFP fluorescence, 18 h; TGF-beta stimulated, 500 pg/mL final; Potency, µM (titrated, usually from 46.1 µM), for the others: at the top dose activity, negative = inhibition, hits mostly inhibitors; hit rate 1.2% among 410,000; AID 588855; further: on the % scale 0 is the no-effect control and ±100 the full control effect; nearly all actives have a fitted effect of over 65% in size
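TGF-beta reporter screen: HEPG2 CAGA-GFP, 1% FBS, 500 pg/mL TGF-beta final, 18 h; per-cell GFP summed per well; curves fitted and categorized by class.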
* hit, by the source's call; i = inactive; ? = inconclusive; . = not tested or not shown; [ ] = dose if it differs, or a comment. The call rests on the fitted dose curve; in most records, active means well fitted curve in the direction sought with a large enough effect; inconclusive means small, poorly fitted or top-dose-only effect, or another doubt; inactive means no such curve, though single readings can be large; an effect the other way counts as inactive or inconclusive. Potency means the concentration at half of the fitted maximal effect.

SMILES | ATXN2 expr inh | S2 tox | TDP1 cell noCPT | DT40 TDP1 CPT | HepG2 viability | TGFb SMAD3 inh
O=C(Nc1ccc(F)cc1)OCCN1CCN(Cc2ccccc2)CCC1=O | -1% | i | ? | ? | -13% | -28%
COC1=C(C)C(O)=C(C(=O)/C=C/c2ccccc2)C(=O)C1(C)C | ? | i | ? | ? | -19% | 1%
COC(=O)c1c(-c2c(Cl)cccc2Cl)noc1NC(=O)NN1CCOCC1 | 3% | ? | -19% | -8% | -1% | 6%
C=CCSC1=C(C#N)C(c2ccc(OCC)cc2)CC(=O)N1 (centres undefined) | 9% | i | -23% | -15% | -19% | -2%
Cc1ccc(NC(=O)C2CC(=O)Nc3ncnn32)c(C)c1 (centres undefined) | 2% | i | 24% | 0% | 4% | 8%
Cc1ccc(C)n1-n1c(C)nc2sc(-c3ccccc3)cc2c1=O | 4% | i | 15µM* | 18µM* | -10% | -25%
Cc1cccc2cc(/C=N/Nc3ccc(C(=O)O)cc3)c(Cl)nc12 | . | i | ? | -26% | 7% | 4%
CCOc1cc(/C=N/NC(=O)c2nn(C)cc2Br)ccc1OCc1ccccc1Cl | -10% | i | 16µM* | 21µM* | -2% | -6%
CCOc1ccccc1NCc1nnc(-c2ccccc2)o1 | 5% | i | -15% | -1% | -3% | -13%
CCc1nc(SCC(=O)N2c3ccccc3Sc3ccccc32)c2ccccc2n1 | -2% | i | 15µM* | ? | -10% | 1%
CC(C)(OC1OC(CO)C(O)C(O)C1O)[C@H]1Oc2ccc3ccc(=O)oc3c2[C@H]1O (some centres undefined) | 6% | i | -16% | 1% | -10% | 19%
O=C(/C=C/c1ccccc1)Nc1ccc(C(=O)N2CCCCC2)cc1 | -4% | i | ? | ? | 2% | 0%
CC(=O)Nc1nc(C)c(-c2csc(Nc3cccc(C(C)=O)c3)n2)s1 | . | ? | 5.2µM* | 3.3µM* | -12% | ?
CC(=O)N1N=C(c2cccc(Cl)c2)OC1c1cccc([N+](=O)[O-])c1 (centres undefined) | -6% | i | 21µM* | ? | 1% | -1%
COc1ccc(C2COc3cc(O)ccc3C2)c(OC)c1O (centres undefined) | -4% | i | 16µM* | 18µM* | -15% | -17%
Cc1ccc(Cn2c(=O)n(Cc3ccccc3)c(=O)c3oc4ccccc4c32)cc1 | 5% | i | 5% | 15% | -5% | 7%
CCN(c1ccc(OC)cc1)S(=O)(=O)c1ccc2c(c1)CC(C)N2C(=O)C1CC1 (centres undefined) | -2% | i | 18µM* | 21µM* | -1% | -16%
CCOC(=O)CC1c2cc(OCC)c(OCC)cc2CCN1C(=O)Nc1cccc(Cl)c1 (centres undefined) | . | . | 16µM* | ? | -22% | -11%
CCOc1cc(C2NN=C(c3ccccc3)S2)ccc1OCc1ccccc1Cl (centres undefined) | 59% | i | 16µM* | ? | -12% | -9%
CCCOc1ccc(C2C(=O)N(C3CCCCCC3)CC(=O)N2CCC)cc1OC (centres undefined) | . | . | ? | 23µM* | -28% | -5%
CNC[C@@H]1OCc2ccccc2-c2ccccc2C(=O)N([C@H](C)CO)C[C@@H]1C | -13% | i | 1% | -7% | -15% | 12%
C[C@H]1O[C@@H](O[C@H]2[C@@H](O)C[C@H](O[C@H]3[C@@H](O)C[C@H](O[C@H]4CC[C@@]5(C)[C@H](CC[C@@H]6[C@@H]5C[C@@H](O)[C@]5(C)[C@@H](C7=CC(=O)OC7)CC[C@]65O)C4)O[C@@H]3C)O[C@@H]2C)C[C@H](O)[C@@H]1O | 0.32µM* | ? | 0.6µM* | 0.84µM* | -56% | ?
COC(=O)CCNC(=O)Cc1c(C)n(C(=O)c2ccc(Cl)cc2)c2ccc(OC)cc12 | -16% | i | ? | ? | 2% | 7%
COc1nc2ccccc2nc1CCC(=O)O | -21%[11.3 µM] | i | 6% | 0% | 0% | 8%
O=C(CS(=O)(=O)Cc1ccccc1)Nc1nc2c(s1)CCCC2 | -1% | i | -17% | -4% | 2% | ?
SMILES | ATXN2 expr inh | S2 tox | TDP1 cell noCPT | DT40 TDP1 CPT | HepG2 viability | TGFb SMAD3 inh
CC(=O)C1=C(C)Nc2ncnn2C1c1ccc(Br)cc1 (centres undefined) | . | i | -3% | 3% | 7% | -10%
CC1=NN(C(N)=S)C(=O)C1N=Nc1ccc(Br)cc1 (centres undefined) | 41% | ? | ? | 21µM* | -30% | 0%
O=C(CC1NCCc2ccccc21)Nc1ccccc1Cl (centres undefined) | -17% | i | -25% | 0% | -4% | 1%
Cc1ccc(CNC(=S)Nc2ccc(C)c([N+](=O)[O-])c2)cc1 | -5% | i | 15µM* | 23µM* | -19% | 0%
O=C(NCc1ccccc1C(F)(F)F)C1CCC(=O)N(C2CC2)C1 (centres undefined) | . | i | -12% | -12% | -6% | -5%
CCOc1ccc(-c2nonc2NC(=O)c2oc3cc(C)ccc3c2C)cc1 | . | . | ? | 23µM* | -26% | -7%
Cc1ccc(F)c(S(=O)(=O)NC(=O)C2(C)CCN2C(=O)C2(c3ccc(Cl)cc3)CCC2)c1 (centres undefined) | -3% | i | ? | 16µM* | -52% | ?
O=C(c1cccc(S(=O)(=O)N2CCOCC2)c1)N(Cc1ccc(F)cc1)Cc1ccco1 | -23% | i | 18µM* | ? | -27% | ?
Cc1ccc(OCc2nc(-c3ccc(C(=O)NCCc4ccc(S(N)(=O)=O)cc4)cc3)oc2C)cc1 | -8% | i | 23µM* | 15µM* | -44% | -8%
COCC(=O)N1CCC(Oc2ccc(C(=O)N(C)CCCC3CCCC3)cc2)CC1 | -33% | i | 21µM* | 18µM* | -10% | -18%
COc1ccc(NC(=O)C(c2ccc(C)cc2)N(C)C(=O)c2cnccn2)cc1 (centres undefined) | 11% | i | -9% | -6% | -1% | -2%
O=C(NNC(=O)c1cc2cc3ccccc3nc2s1)c1cccc(C(F)(F)F)c1 | 8% | i | -17% | -22% | -7% | 17%
CCn1c(CNc2nc3ccccc3n2C(C)C)nc2ccccc21 | -12% | i | 10µM* | 15µM* | -30% | ?
O=C(NCc1ccccc1F)C1CCN(c2nnc(-n3cccc3)s2)CC1 | 25% | i | ? | ? | -15% | -5%
CC1CCCN(CCCNC(=O)c2ccc(CS(=O)(=O)c3c(Cl)cccc3Cl)o2)C1 (centres undefined) | 12% | i | 30% | -13% | -10% | -12%
CC(=O)c1ccc(OC(C)C)c(Cc2c(O)nc(N)[nH]c2=O)c1 | 1% | i | -19% | -27% | -3% | 2%
